Sfp inh = inhibitors of Bacillus subtilis Sfp phosphopantetheinyl transferase | hit rate 3.5% among 310,000 | AID 1490 | Biochemical Sfp PPTase activity, qHTS | Potency, µM, inactives show largest response in the series, negative = inhibition, usual class: inhibitors | Q9F4F7;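 also: the enzyme is Sfp with the accession as filed and its product quenches rhodamine fluorescence; 0% = enzyme reaction without inhibitor and -100% = no enzyme wells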
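Fluorescence-quenching assay with 15 nM Sfp, 5 uM rhodamine-CoA and 12.5 uM BHQ-2-labelled ybbR peptide in pH 7.6 Hepes/MgCl2 buffer. Enzyme was pre-incubated with compound for 15 min at room temperature. Rate was taken from the 30-min fluorescence change (525/598 nm).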
BAZ2B block = blocks human BAZ2B | AlphaScreen BAZ2B-H3K14Ac peptide displacement | Potency, µM (series often up to 114 µM), inactives show at the top dose activity change, negative = inhibition, hits mostly inhibitors | hit rate 4.4% among 360,000 | AID 504333; also: % is scaled to controls: 0 for no effect and ±100 for the full control effect; nearly all actives have a fitted effect of over 60% in size
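Inhibition is scored as reduced AlphaScreen emission. The BAZ2B/b-H3(5-23)K14Ac complex (50 nM each) in PBS pH 7.4, 0.01% Tween-20 meets compound (up to 110 uM) for 30 min at RT before bead addition.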
G9a block = inhibitors of human histone lysine methyltransferase G9a; Q96KQ7; G9a H3K9 monomethylation, AlphaScreen, 2 h; Potency, µM (titrated, usually from 102 µM), for the others: at the top dose activity, negative = inhibition, actives largely listed as inhibitors; hit rate 8.8% among 350,000; also: % is scaled to controls: 0 for no effect and ±100 for the full control effect; nearly all actives have a fitted effect of over 75% in size
Target sequence (Q96KQ7 913-1193 limits assumed): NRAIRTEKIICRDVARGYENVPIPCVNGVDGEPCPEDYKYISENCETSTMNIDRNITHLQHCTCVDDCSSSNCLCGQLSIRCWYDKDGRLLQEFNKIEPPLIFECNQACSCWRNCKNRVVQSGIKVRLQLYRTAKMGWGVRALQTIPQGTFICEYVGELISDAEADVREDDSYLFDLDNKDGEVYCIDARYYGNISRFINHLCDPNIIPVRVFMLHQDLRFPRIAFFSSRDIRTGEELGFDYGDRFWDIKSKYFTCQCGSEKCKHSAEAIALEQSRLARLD
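AlphaScreen detection with an anti-monomethyl H3K9 antibody quantified product after a 2 h room-temperature reaction containing 500 nM biotinylated H3K9 peptide, 20 µM SAM and 20 nM enzyme, which had been preincubated 15 min with compound.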
JMJD2A Tudor inh = blocks the human JMJD2A Tudor domain; AlphaScreen JMJD2A-Tudor / H3K4me3 peptide binding; Potency, µM (series often up to 114 µM), inactives show at the highest dose activity change, negative = inhibition, hits mostly inhibitors; O75164; hit rate 4.4% among 390,000; also: % is scaled to controls: 0 for no effect and ±100 for the full control effect; nearly all actives have a fitted effect of over 50% in size
HP1b chromo inh = HP1-beta chromodomain-methylated histone interaction inhibition; P83916; AlphaScreen HP1-beta / biotin-H3K9me3 peptide binding; hit rate 0.56% among 390,000; Potency, µM (series often up to 114 µM), for the others: at the top dose activity change, negative = inhibition, actives largely listed as inhibitors; also: nearly all actives have a fitted effect of over 70% in size
Target sequence (P83916 whole entry, looked up): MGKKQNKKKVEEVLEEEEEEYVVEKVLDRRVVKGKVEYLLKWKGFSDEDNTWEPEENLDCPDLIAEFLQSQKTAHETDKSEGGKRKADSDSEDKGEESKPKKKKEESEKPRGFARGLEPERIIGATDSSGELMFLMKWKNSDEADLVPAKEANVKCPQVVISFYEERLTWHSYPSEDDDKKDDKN
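AlphaScreen: HP1-beta (50 nM) preformed 30 min with biotin-H3(1-18)K9me3 peptide (50 nM) in PBS pH 7.4, 0.01% Tween-20. Compound added for 30 min at RT, then streptavidin donor/nickel chelate acceptor beads (10 ug/mL) for 30 min.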
* hit, by the source's call; ? = inconclusive; . = no result shown; ! = not active in a repeat; [ ] = remark or other dose. Shown are actives, neighbours in structure and some others; about 12% of the full set was active somewhere. Calls follow the shape of the dose curve; as a rule, active = well fitted curve in the direction sought with a large enough effect; inconclusive = small, poorly fitted or top-dose-only effect, or another doubt; inactive = no such curve, though single readings can be large; an effect the other way counts as inactive or inconclusive. Potency is read from the fitted curve at half-maximal effect.

SMILES | Sfp inh | BAZ2B block | G9a block | JMJD2A Tudor inh | HP1b chromo inh
CCCn1nnnc1SCC(=O)c1ccc(NC(C)=O)cc1 | 79.4µM* | 2.9% | ? | -16.2% | 39.6%
COc1ccc(-c2cc(C(=O)N3CCN(c4ccccc4OC)CC3)no2)cc1OC | -20.2% | 79.4µM* | 6.3%[59 µM] | ? | 2.1%
COCC(=O)N1CCC2(CCN(Cc3ccncc3)CC2)CC1 | 40.9% | . | -5.1%[12.7 µM] | . | .
OC(COc1ccc2cc(Br)ccc2c1)CN1CCCC1 (stereo unspecified) | 79.4µM* | -6.3% | 12.8%[12.7 µM] | -22.5% | 25.0%
CCN(CC)C(=O)Cn1c(C)c(/C=C/c2cc[n+](C)cc2)c2ccccc21 | 17.0% | -34.4% | ? | ? | 14.3%
COc1ccc2c(c1O)Cc1ccccc1C2=O | 44.7µM* | ? | ? | ? | -36.0%
Cc1ccc(S(=O)(=O)N2CCN(S(=O)(=O)c3ccccc3)C2c2ccc(N(C)C)cc2)cc1 (stereo unspecified) | 2.3% | ? | 8.91µM* | ? | -12.9%
Cc1ccc(C2C(/C=C3/SC(=S)NC3=O)=C(c3cccs3)Oc3ccccc32)cc1 (stereo unspecified) | -8.3% | 25.1µM* | 31.6µM* | 35.5µM* | ?
S=C(c1ccc(-c2ccc(Br)cc2)o1)N1CCOCC1 | 35.5µM* | 28.2µM* | 14.1µM* | 35.5µM* | 25.1µM*
O=C(O)c1ccccc1CSc1ncccc1C(=O)O | 44.7µM* | -25.7% | 20µM* | 20µM* | 3.2%
CC1=CC(=O)c2c(O)ccc(O)c2C1=O | 25.1µM* | 3.55µM* | -189.3%[59 µM] | . | .
COc1ccc(NS(=O)(=O)c2ccc(OC)c(OC)c2)cc1OC | -3.1% | -0.4% | 16.7%[59 µM] | -19.1% | 18.3%
CC1=C(C(=O)OCC(Br)(Br)Br)C(c2cccc([N+](=O)[O-])c2)NC(=O)N1CCCC(=O)O (stereo unspecified) | . | . | . | -8.6% | 40.4%
Cc1ccc(NC(=O)CN2CCCC2)cc1 | 0.7% | 3.6% | . | -12.1% | 21.8%
CCc1ccc(OCc2nnc(SCC(=O)NC3CCCCC3)o2)cc1 | 6.5% | 4.1% | 24.5% | -7.4% | 3.3%
COc1cccc(NC(=O)c2cc3c(-c4ccc(Cl)cc4)nn(C)c3s2)c1 | . | . | 38.6%[59 µM] | -24.3% | 66.2%
COc1ccc(-n2c(CNC(=O)COc3ccccc3)n[nH]c2=S)cc1 | 5.8% | -17.9% | ? | 11.2µM* | 37.1%
O=C(Cc1ccc(Cl)cc1)NCCc1cnc[nH]1 | 6.9% | 6.6% | -11.6% | -2.1% | 19.4%
CCOC(=O)C1CCN(S(=O)(=O)c2ccccc2[N+](=O)[O-])CC1 | . | . | . | -17.3% | 28.1%
CCCn1nnnc1SCC(=O)NCc1cccs1 | 11.0% | 13.4% | -3.0% | 1.7% | 31.1%
Cc1cccc(/C=C(\C#N)C(=O)Nc2ccccn2)c1 | 10.8% | -22.4% | 44.7µM* | -17.4% | 44.2%
O=C(Cc1cccc(NC(=O)C2CCCN(C(=O)CCc3ccccc3)C2)c1)Nc1ccc(C(=O)N2CCCCC2)cc1 (stereo unspecified) | . | . | . | -12.9% | 38.3%
O=C(COc1ccccc1)Nc1nnc(-c2ccc(Cl)s2)o1 | 5.6% | ? | 13.6% | 89.1µM* | 46.4%
COc1ccc(-n2c(Cc3cccn3C)nnc2SCC(=O)N2CCCc3ccccc32)cc1 | -12.2% | ? | 44.7µM* | ? | -12.9%
CO[C@H]1/C=C/O[C@@]2(C)Oc3c(C)c(O)c4c(O)c(c(/C=N\N5CCN(C6CCCC6)CC5)c(O)c4c3C2=O)NC(=O)/C(C)=C\C=C\[C@H](C)[C@H](O)[C@@H](C)[C@@H](O)[C@@H](C)[C@H](OC(C)=O)[C@@H]1C | -19.1% | . | ? | . | .
SMILES | Sfp inh | BAZ2B block | G9a block | JMJD2A Tudor inh | HP1b chromo inh
CC(=O)N1CCC2(CC1)C(C#N)=C(N)Oc1n[nH]c(C)c12 | 13.4% | 11.9% | 14.9%[59 µM] | -8.1% | 16.2%
CCCCc1cc2c(cn1)C(=O)C(C)(OC(C)=O)C(=O)C2 (stereo unspecified) | 14.9% | . | . | . | .
O=C(Sc1ccc(Cl)cc1)c1ccccn1 | . | . | . | ? | 56.6%
O=C(O)c1ccc(C=NNC(=O)c2cccc3ccccc23)cc1 | . | . | . | 0.7% | 34.4%
Cc1ccc(C)c(NC(=O)CCS(=O)(=O)c2cccc3nsnc23)c1 | . | 2.2% | -35.0%[59 µM] | -6.5% | 26.6%
CCCn1cc(SCC(=O)Nc2nnc(C)s2)c2ccccc21 | 25.3% | -0.3% | ? | 0.7% | 38.6%
CCN1CCCC1CNC(=O)c1ccc(N2CCOCC2)c(NS(=O)(=O)c2ccc(OC)cc2)c1 (stereo unspecified) | 8.8% | -16.3% | 50.1µM* | -17.2% | 29.9%
CCn1c2ccccc2c2cc(NC(=O)c3ccc([N+](=O)[O-])cc3)ccc21 | -20.3% | 7.1% | ? | -20.5% | 7.4%
CCN(CC)[C@@H](C)CN1c2ccccc2Sc2ccccc21 | 11.3% | . | 8.91µM* | . | .
CCC1(c2ccc(Cl)cc2)NC(=S)N(c2ccc(C)cc2)N1 (stereo unspecified) | ? | -35.2% | 28.2µM* | 79.4µM* | 9.3%
O=C(NCC1CCCO1)c1ccccc1NS(=O)(=O)c1ccc(Br)s1 (stereo unspecified) | . | . | . | -11.1% | 3.5%[57 µM]
CC(C)NS(=O)(=O)c1ccc2[nH]c3nc(SCC(=O)Nc4ccc(F)c(F)c4)nnc3c2c1 | . | . | . | -23.1% | 36.4%
O=C(NCCn1cc(SCc2ccccc2F)c2ccccc21)c1cccs1 | . | -15.7% | -15.2%[59 µM] | -16.0% | 46.2%
COc1ccc(C2C=C(c3ccccc3)Nc3nnnn32)cc1 (stereo unspecified) | -11.4% | -1.3% | 50.1µM* | -16.1% | 30.6%
COCC(=O)Nc1nc2n(n1)C(c1ccc(Cl)cc1)CC(c1ccc(OC)cc1)N2 (stereo unspecified) | -26.5% | ? | 79.4µM* | ? | 52.6%
O=C(NNS(=O)(=O)c1ccccc1)c1csc(-c2cccnc2)n1 | 3.0% | -4.4% | . | -9.0% | -2.6%
O=C(Cn1cc(COc2ccc(Br)cc2[N+](=O)[O-])nn1)c1ccc(O)cc1 | . | . | . | 50.1µM* | 20.0%
COc1ccc(N2CCN(S(=O)(=O)c3ccc(-c4ccno4)cc3OC)CC2)cc1 | . | 22.4µM* | 10µM* | ? | -5.7%
CN(C)CCCc1cc(C(=O)Nc2ccc(-c3ccncc3)cc2)ccc1O | -1.3% | . | 25.1µM*! | . | .
CCCNC(=O)CN1C(=O)NC(Cc2c[nH]c3ccccc23)C1=O (stereo unspecified) | -5.5% | 13.6% | 2.2% | 50.1µM* | 2.9%
O=S(=O)(c1ccc(Br)cc1)N1CCOCC1 | . | . | . | 6.4% | 13.1%
Cc1ccc(C)c(N(CC(=O)Nc2cc(Cl)ccc2Oc2ccccc2)S(C)(=O)=O)c1 | 12.8% | -31.4% | 46.9%[59 µM] | -6.2% | 6.2%
CCOC(=O)c1[nH]c2c(c1C)C(=O)CC(c1ccco1)C2 (stereo unspecified) | 25.1µM* | 44.7µM* | ? | 56.2µM* | -14.7%
CCCCn1c(N)c(N(CCC(C)C)C(=O)C2CCCC2)c(=O)[nH]c1=O | . | -3.2% | 20µM* | -4.7% | 50.9%

Screening data: PubChem, National Center for Advancing Translational Sciences (NCATS)
